A selection: hits, their analogues and other compounds. The true share with any hit is near 6.3%.
Abs 340nm: compound absorbs light at 340 nm | compound absorbance at 340 nm, fold over control | fold change at 10 µM | 65,000 tested, under 10 active | AID 708;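 active means at 10 µM dose, initial 340 nm absorbance at least 2 fold that of control wells; inactive means change under 2 fold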;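 further: initial absorbance extrapolated from kinetic A340 decline of NADH oxidation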
Spn PMK inh: S. pneumoniae PMK inhibition; purified PMK, PK/LDH-coupled NADH absorbance 340 nm; inhibition, % at 10 µM; hit rate 0.49% among 65,000; AID 539;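 active means top-ranked compounds by inhibition in the single 10 µM screen, taking a fixed number of the strongest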;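 further: 0% = full reaction with DMSO carrier and 100% = background rate without enzyme reaction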
DPM-DC inhibit: blocks S. pneumoniae diphosphomevalonate decarboxylase; purified DPM-DC, PK/LDH coupled NADH fluorescence; calls only at 10 µM; hit rate 0.49% among 65,000; AID 556;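 active means the 320 compounds with the highest percent inhibition in the single-dose primary screen, excluding strongly autofluorescent ones, cut at about 32% in these data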;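 further: kinetic rate of NADH fluorescence loss reporting ADP formed by the decarboxylase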
Fluor 339 460: intrinsic fluorescence of library compounds, ex339/em460 – biochemical, MLSMR library, data from DPM-DC assay, artefact control, profiling panel; compound autofluorescence, ex339/em460 nm, NADH buffer; stronger effect = higher value; 1 = no-compound wells, NADH background; fluorescence fold increase at 10 µM; hit rate 5.5% among 65,000; AID 709;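 active means at 10 µM, mean starting fluorescence two-fold or more over control wells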;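 further: signal is the first read of a kinetic run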
NADH coupling: inhibitors of enzymes used to reach an NAD/NADH endpoint. coupled PK/LDH NADH assays, four targets. IC50, µM (titrated, usually from 10 µM), inactives show at the highest dose inhibition. hit rate 0.02% among 65,000;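 active means single-dose screening hits from any of four coupled enzyme assays that gave an IC50 when retested across doses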;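 further: the DPM-DC format reads NADH fluorescence rather than 340 nm absorbance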
MK inhibit: inhibitors of Streptococcus pneumoniae mevalonate kinase; purified MK, PK/LDH-coupled NADH absorbance 340 nm; inhibition, % at 10 µM; hit rate 0.48% among 65,000; AID 555;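 active means ranked among the strongest by inhibition in the single 10 µM screen, a fixed top-ranked set picked for dose follow-up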
* = called active by the depositor.

How did CCOC(=O)N1CCN(S(=O)(=O)c2c(C)[nH]c(=O)[nH]c2=O)CC1 do in these assays?
Abs 340nm: 0.99; Spn PMK inh: 16; DPM-DC inhibit: inactive; Fluor 339 460: 1.1; NADH coupling: 5%; MK inhibit: 0

What do the screens show for `CN(c1ccc(C(=O)O)cc1)S(=O)(=O)c1ccc(Cl)cc1`?
Abs 340nm: 1; Spn PMK inh: 5; DPM-DC inhibit: inactive; Fluor 339 460: 1.1; NADH coupling: 7%; MK inhibit: 12

How did COc1cc(-c2nnc(-c3ccco3)o2)ccc1OCc1ccccc1 do in these assays?
Abs 340nm: 1.1; Spn PMK inh: 10; Fluor 339 460: 3.6*; NADH coupling: 11%; MK inhibit: 11

Results for CC1(C)Cc2c(C#N)c(N3CCOCC3)nc(-c3ccccc3)c2CO1 ?
Abs 340nm: 1; Spn PMK inh: 7; Fluor 339 460: 2.2*; NADH coupling: 6%; MK inhibit: 5

How did Cc1c(OCc2nn[nH]n2)ccc2c3c(c(=O)oc12)CCC(C)C3 (stereo not given) do in these assays?
Abs 340nm: 1.1; Spn PMK inh: 2; Fluor 339 460: 3.8*; NADH coupling: 1%; MK inhibit: 0

What do the screens show for `CCOC(=O)C(NC(=O)CC)(Nc1ccc(S(=O)(=O)Nc2onc(C)c2C)cc1)C(F)(F)F` (stereo not given)?
Abs 340nm: 0.98; Spn PMK inh: 4; DPM-DC inhibit: inactive; Fluor 339 460: 1; NADH coupling: 2%; MK inhibit: 6

What do the screens show for `COc1cccc(NC(=O)CSc2nnc(-c3cccc(OC(C)C)c3)n2N)c1`?
Abs 340nm: 1.1; Spn PMK inh: 7; DPM-DC inhibit: inactive; Fluor 339 460: 1.1; NADH coupling: 4%; MK inhibit: 5

Results for CCCn1c(CCC(=O)O)ccc1-c1cccs1 ?
Abs 340nm: 1; Spn PMK inh: 3; Fluor 339 460: 0.33; NADH coupling: 6%; MK inhibit: 9

How did COCCOC(=O)c1cc(C(=O)c2cc(F)ccc2O)coc1=N do in these assays?
Abs 340nm: 1; Spn PMK inh: 16; DPM-DC inhibit: inactive; Fluor 339 460: 2.4*; NADH coupling: 8%; MK inhibit: 10

Results for COC(=O)c1cc(OC)c(OC)cc1NC(=O)Nc1ccccc1OC ?
Abs 340nm: 1; Spn PMK inh: 13; Fluor 339 460: 2.1*; NADH coupling: 14%; MK inhibit: 15

What do the screens show for `C(=N\c1nc2ccccc2n1Cc1ccccc1)/c1cccs1`?
Abs 340nm: 1.1; Spn PMK inh: 13; DPM-DC inhibit: inactive; Fluor 339 460: 1.1; NADH coupling: 9%; MK inhibit: 11

How did Cc1cccc(-c2nc(C#N)c(NC3CCCCC3)o2)c1 do in these assays?
Abs 340nm: 1.1; Spn PMK inh: 33; DPM-DC inhibit: inactive; Fluor 339 460: 2.1*; NADH coupling: 11%; MK inhibit: 0

What do the screens show for `COc1c(Br)cc2c(C)c(C(=O)O)oc2c1Br`?
Abs 340nm: 0.99; Spn PMK inh: 0; DPM-DC inhibit: inactive; Fluor 339 460: 1; NADH coupling: 4%; MK inhibit: 43*

How did COc1ccc(-c2cc(C(F)(F)F)nc(SCC(=O)N3CC(C)OC(C)C3)n2)cc1OC (stereo not given) do in these assays?
Abs 340nm: 1.2; Spn PMK inh: 8; Fluor 339 460: 3.5*; NADH coupling: 4%; MK inhibit: 0

Results for Cc1ccc2[nH]c3c(c2c1)CCC3=O ?
Abs 340nm: 1; Spn PMK inh: 9; Fluor 339 460: 3.7*; NADH coupling: 8%; MK inhibit: 7

Results for Cn1c2c(c(=O)n(C)c1=O)CN(Cc1ccc3c(c1)OCO3)CN2 ?
Abs 340nm: 1.1; Spn PMK inh: 1; DPM-DC inhibit: inactive; Fluor 339 460: 1.1; NADH coupling: 0%; MK inhibit: 0

What do the screens show for `COc1cc(-c2noc(CCCC(=O)NCc3ccco3)n2)cc(OC)c1OC`?
Abs 340nm: 1; Spn PMK inh: 11; DPM-DC inhibit: inactive; Fluor 339 460: 1.1; NADH coupling: 5%; MK inhibit: 3

Results for CCc1nc(N2CCOCC2)c(C#N)c2c1CCCC2 ?
Abs 340nm: 1; Spn PMK inh: 2; DPM-DC inhibit: inactive; Fluor 339 460: 2*; NADH coupling: 1%; MK inhibit: 0

What do the screens show for `CCc1nnc2sc(-c3cc(-c4ccccc4)nc4ccccc34)nn12`?
Abs 340nm: 1; Spn PMK inh: 11; DPM-DC inhibit: inactive; Fluor 339 460: 1.6; NADH coupling: 7%; MK inhibit: 5

What do the screens show for `Clc1ccc(-c2nnc3sc(-c4ccc(Br)o4)nn23)cc1`?
Abs 340nm: 1; Spn PMK inh: 14; DPM-DC inhibit: inactive; Fluor 339 460: 2.2*; NADH coupling: 4%; MK inhibit: 11

Results for COc1cc2c(cc1NC(=O)CN(C)Cc1nc3ccccc3c(=O)[nH]1)oc1ccccc12 ?
Abs 340nm: 1.1; Spn PMK inh: 13; DPM-DC inhibit: inactive; Fluor 339 460: 1.1; NADH coupling: 5%; MK inhibit: 2

How did CC(=O)n1cc(C2C(=O)CC(C)(C)CC2=O)c2ccccc21 do in these assays?
Abs 340nm: 1.1; Spn PMK inh: 0; DPM-DC inhibit: inactive; Fluor 339 460: 1; NADH coupling: 3%; MK inhibit: 6

Results for N#Cc1sc2nc3c(c(-c4cccnc4)c2c1N)CCC3 ?
Abs 340nm: 1.1; Spn PMK inh: 7; DPM-DC inhibit: inactive; Fluor 339 460: 1.2; NADH coupling: 8%; MK inhibit: 7

How did CCN(CC)CCn1cnc2c([nH]c3cccc(OC)c32)c1=O do in these assays?
Abs 340nm: 1; Spn PMK inh: 12; Fluor 339 460: 3.7*; NADH coupling: 9%; MK inhibit: 6

How did CCOC(=O)C1=C(C)N=C2SC(C)C(=O)N2C1c1ccc(OCC)c(OCC)c1 (stereo not given) do in these assays?
Abs 340nm: 1; Spn PMK inh: 14; DPM-DC inhibit: inactive; Fluor 339 460: 1; NADH coupling: 6%; MK inhibit: 1

Results for Cc1nn(-c2ccccc2)c2[nH]c(=O)c(CNc3ccc(N4CCOCC4)cc3)cc12 ?
Abs 340nm: 0.99; Spn PMK inh: 11; DPM-DC inhibit: inactive; Fluor 339 460: 1.1; NADH coupling: 5%; MK inhibit: 4

How did CCCCOc1ccc(CN2CCC(O)CC2)cc1 do in these assays?
Abs 340nm: 1.1; Spn PMK inh: 9; DPM-DC inhibit: inactive; Fluor 339 460: 1.1; NADH coupling: 17%; MK inhibit: 41*

Results for COC(=O)CC(=O)CSc1nc(C)cc(C)c1C#N ?
Abs 340nm: 1.1; Spn PMK inh: 8; Fluor 339 460: 3.8*; NADH coupling: 5%; MK inhibit: 2

Results for O=C(CSc1nc2nc(-c3cccs3)cc(C(F)(F)F)c2c(=O)[nH]1)NCc1ccco1 ?
Abs 340nm: 1.1; Spn PMK inh: 11; Fluor 339 460: 4.9*; NADH coupling: 12%; MK inhibit: 12
